Records with an inconclusive call do not appear. Active and inactive are the calls of the source. Unless noted, the call rests on the fitted dose curve; in most records, active means well fitted curve in the direction sought with a large enough effect; inconclusive means small, poorly fitted or top-dose-only effect, or another doubt; inactive means no such curve, though single readings can be large; an effect the other way counts as inactive or inconclusive. Positions of bridges follow the written chain, without caps; N, C: chain ends. Non-standard residues stand in square brackets, D forms with d. Residues, ends and D or L forms follow the SMILES beside them. ξ: configuration not given here. *: point of attachment. Octanoyl(6-Me) = CCC(C)CCCCC(=O)*; ξThr(3R) = C[C@@H](O)C(N)C(=O)O; dDab = NCC[C@@H](N)C(=O)O; Dab = NCC[C@H](N)C(=O)O
Key:
[1] = qHTS profiling of the MIPE4 collection as inhibitors of Plasmodium falciparum (3D7) proliferation (AID 743344; call rule not given here;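 further: scaled between DMSO vehicle wells and 0.29 µM artemisinin as full inhibition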); details: P. falciparum 3D7 in erythrocytes, SYBR Green DNA fluorescence, 72 h; at 28.5 µM unless noted
Procedure, shortened: (§1)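 Parasite DNA was quantified by SYBR Green I fluorescence (ex 485, em 535 nm) after overnight lysis in saponin/Triton buffer at room temperature. Cultures at 0.3% parasitemia and 2.5% hematocrit were first exposed to compound for 72 h at 37 C; signals were normalised to artemisinin (0.29 uM) and vehicle wells.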

[2] = qHTS profiling of the MIPE4 collection as inhibitors of Plasmodium falciparum (DD2) proliferation (AID 743345; call rule not given here); details: P. falciparum Dd2 in erythrocytes, SYBR Green DNA, 72 h; at 28.5 µM unless noted
Procedure, shortened: as §1

[3] = qHTS profiling of the MIPE4 collection as inhibitors of Plasmodium falciparum (DD2) proliferation (Rep 2) (AID 743346; call rule not given here); details: P. falciparum Dd2 in erythrocytes, SYBR Green DNA, 72 h; at 28.5 µM unless noted
Procedure, shortened: as §1

[4] = qHTS profiling of the MIPE4 collection as inhibitors of Plasmodium falciparum (HB3) proliferation (AID 743347; call rule not given here;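 further: plate controls were DMSO vehicle wells for no effect and artemisinin wells for full effect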); details: P. falciparum HB3 in erythrocytes, SYBR Green DNA, 72 h; at 28.5 µM unless noted
Procedure, shortened: as §1

[5] = High-throughput drug toxicity screening in the BPDCN cell line Gen2.2 (AID 1224824; call rule not given here;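 further: cells exposed to compounds for 48 h before reading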); details: Gen2.2 BPDCN cells; at 45.8 µM (top of the series) unless noted
Procedure, shortened: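 CellTiter-Glo luminescence read after 48 h compound exposure at 37 C defines viability; percent activity set with DMSO as 100% and bortezomib (9.2 uM final) as 0%. 500 exponentially growing cells per well, RPMI plus 10% FBS.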

[6] = High-throughput drug toxicity screening in the BPDCN cell line Cal-1 (AID 1224825; call rule not given here); details: Cal-1 BPDCN cell viability, qHTS; at 45.8 µM (top of the series) unless noted
Procedure, shortened: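 CellTiter-Glo luminescence after 48 h compound exposure; percent activity scaled with DMSO as 100% and bortezomib (9.2 uM final) as 0%. Cal-1 cells seeded at 500/well in RPMI, 10% FBS, no phenol red.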

[7] = qHTS assay for measurement of the activity of small molecule inhibitors on Zika virus induced Caspase-3 activity in human iPSC derived neural progenitor cells (hNPCs) (AID 1224857); further: % of control where 0% means no effect; nearly all actives have a fitted effect of over 65% in size
Procedure, shortened: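 After overnight (16–20 h) culture at 350 cells/well, hNPCs get compound, then ZIKV 2 FFU/cell one hour later. Six hours on, Caspase-Glo 3/7 is added and luminescence measured.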

[8] = qHTS assay for measurement of the activity of small molecule inhibitors on Zika virus induced Caspase-3 activity in human astrocytoma cells (AID 1224859);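 further: plate controls were ZIKV-infected untreated cells for no effect and uninfected cells for full effect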
Procedure, shortened: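 Inhibition of Zika-induced caspase-3/7 activity: SNB-19 cells, 1 h compound pretreatment, ZIKV 2 FFU/cell for 6 h at 37 C, Caspase-Glo luminescence read-out.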

[9] = qHTS Screen of the MIPE 4.0 Collection Against Ewings Sarcoma (RDES) (AID 1259252); further: nearly all actives have a fitted effect of over 35% in size; further: potency means the concentration at half of the fitted maximal effect
Procedure, shortened: (§2)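 Log-phase cells in RPMI with 5% FBS attached for 4 h, then received compounds as a titration for 48 h at 37C, 5% CO2. Viability was read by CellTiter-Glo luminescence and normalized to DMSO and no-cell wells.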

[10] = qHTS Screen of the MIPE 4.0 Collection Against Ewings Sarcoma (TC71) (AID 1259253); further: nearly all actives have a fitted effect of over 40% in size; further: potency means the concentration at half of the fitted maximal effect
Procedure, shortened: as §2

[11] = qHTS Screen of the MIPE 4.0 Collection Against Ewings Sarcoma (EW8) (AID 1259255); further: nearly all actives have a fitted effect of over 35% in size; further: potency means the concentration at half of the fitted maximal effect;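 on viability: 100% = DMSO-treated cells and 0% = medium-only wells without cells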
Procedure, shortened: as §2

[12] = qHTS Screen of the MIPE 4.0 Collection Against Ewings Sarcoma (TC32) (AID 1259256); further: nearly all actives have a fitted effect of over 45% in size; further: potency means the concentration at half of the fitted maximal effect
Procedure, shortened: as §2

[13] = P-glycoprotein substrates identified in KB-8-5-11 adenocarcinoma cell line, qHTS therapeutic library screen (AID 1346987); further: nearly all actives have a fitted effect of over 65% in size; further: potency means the concentration at half of the fitted maximal effect
Procedure, shortened: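 In this qHTS, P-gp-rich KB-8-5-11 cells received library compounds across a concentration range. Viability was quantified by luminescence after 72 h at 37 degree C.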

| SMILES | parasite growth, % of DMSO control [1] | parasite growth remaining, % of DMSO control (lower = more inhibition) [2] | parasite growth, % of control (lower = inhibition) [3] | growth, % of control [4] | cell viability, % of control (lower = more cytotoxic) [5] | viability (% of control) [6] | Potency [7] | Potency [8] | Potency [9] | Potency [10] | Potency [11] | Potency [12] | Potency [13] |
| --- | --- | --- | --- | --- | --- | --- | --- | --- | --- | --- | --- | --- | --- |
| Cc1ccc([N+](=O)[O-])cc1S(=O)(=O)N(C)N=Cc1cnc2ccc(Br)cn12 | 5.89% | 11.3% | 20.1% | 3.45% | 28.8% | 3.92% | inactive | inactive | 0.0296 µM (active) | 0.0209 µM (active) | 0.0372 µM (active) | 0.0469 µM (active) | 0.0209 µM (active) |
| C[C@H](NC(=O)Cc1cc(F)cc(F)c1)C(=O)N[C@H](C(=O)OC(C)(C)C)c1ccccc1 | 74.2% | 95.2% | 79.9% | 99.7% | 89% | 96.1% | inactive | inactive | inactive | inactive | inactive | inactive | 18.7 µM (active) |
| C[C@H](NCc1ccc2c(c1)nc(NC(=O)c1ccc(-c3cn[nH]c3)s1)n2CCc1ccccc1)C(C)(C)C | 5.07% | 4.87% | 13.1% | 10.1% | 9.44% | 2.31% | inactive | inactive | 2.35 µM (active) | 1.48 µM (active) | 2.09 µM (active) | 2.96 µM (active) | 2.35 µM (active) |
| O=C(NNC(=O)c1ccc(CNS(=O)(=O)c2ccc(F)c(Cl)c2)cc1)c1ccccc1 | 371% | 87.9% | 100% | 588% | 143% | 116% | inactive | inactive | inactive | inactive | inactive | inactive | inactive |
| CC(=O)OC[C@@H]1O[C@@H](n2ccc(=O)[nH]c2=O)[C@H](OC(C)=O)[C@H]1OC(C)=O | 158% | 115% | 141% | 250% | 154% | 104% | inactive | inactive | inactive | inactive | inactive | inactive | inactive |
| CC[C@]12C=CCN3CC[C@@]4(c5cc([C@@]6(C(=O)OC)C[C@H]7C[C@@H](C(C)(F)F)CN(Cc8c6[nH]c6ccccc86)C7)c(OC)cc5N(C)[C@H]4[C@@](O)(C(=O)OC)[C@H]1OC(C)=O)[C@@H]32 | 17% | 12.3% | 24.8% | 16.3% | 8.97% | 9.46% | inactive | inactive | 0.0105 µM (active) | 0.0187 µM (active) | 0.0053 µM (active) | inactive | 0.743 µM (active) |
| Nc1nc(=O)n([C@H]2C[C@H](O)[C@@H](CO)O2)cc1F | 99.5% | 95.7% | 85.7% | 107% | 190% | 35.3% | inactive | inactive | 0.0469 µM (active) | 0.0935 µM (active) | 0.0662 µM (active) | 0.0296 µM (active) | 4.18 µM (active) |
| C[C@H](CCC(=O)O)[C@H]1CCC2C3C[C@H](O)[C@@H]4C[C@H](O)CC[C@]4(C)C3CC[C@@]21C (stereo not given in full) | 79.8% | 102% | 88.7% | 103% | 130% | 120% | inactive | inactive | inactive | inactive | inactive | inactive | inactive |
| C=C1CCC2[C@](C)(CO)C(O)CC[C@]2(C)C1CC=C1C(=O)OCC1O (stereo not given in full) | 94.9% [at 57.5 µM] | 85.2% [at 57.5 µM] | 92.9% [at 57.5 µM] | 46.9% [at 57.5 µM] | 83.8% [at 92.2 µM] | 110% [at 92.2 µM] | inactive | inactive | inactive | inactive | inactive | inactive | inactive |
| CCC(C)CCCCC(=O)N[C@@H](CCN)C(=O)NC(C(=O)N[C@H](CCN)C(=O)N[C@@H]1CCNC(=O)C([C@@H](C)O)NC(=O)[C@@H](CCN)NC(=O)[C@@H](CCN)NC(=O)[C@@H](CC(C)C)NC(=O)[C@H](Cc2ccccc2)NC(=O)[C@H](CCN)NC1=O)[C@@H](C)O (stereo partly drawn) ({Octanoyl(6-Me)}-[Dab][ξThr(3R)][dDab][dDab][Dab]F[dL][dDab][dDab][ξThr(3R)]; lactam 4-C) | 407% | 124% | 83.7% | 96.2% | 172% | 116% | inactive | inactive | inactive | inactive | inactive | inactive | inactive |
| Cn1cc(CNCC2CCN(c3ncc(C(=O)NO)cn3)CC2)c2ccccc21 | 4.76% | 7.34% | 8.03% | 7.88% | 12.7% | 4.24% | inactive | inactive | 0.0332 µM (active) | 0.0332 µM (active) | 0.0332 µM (active) | 0.0209 µM (active) | 1.05 µM (active) |
| C[C@H]1[C@@H](OC(=O)CCC(=O)O)O[C@@H]2O[C@@]3(C)CC[C@@H]4[C@H](C)CC[C@@H]1[C@@]24OO3 | 21.4% | 7.38% | 10.6% | 8.92% | 9.55% | 5.3% | inactive | inactive | 1.87 µM (active) | 1.32 µM (active) | 1.66 µM (active) | 9.35 µM (active) | 16.6 µM (active) |
| FC(F)c1nc2ccccc2n1-c1nc(N2CCOCC2)nc(N2CCOCC2)n1 | 4.72% | 7.94% | 8.19% | 3.1% | 9.88% | 37.8% | inactive | inactive | 0.235 µM (active) | 0.59 µM (active) | 3.72 µM (active) | 0.118 µM (active) | 1.16 µM (active) |
| CCCCCCCCc1ccc(CCC(N)(CO)CO)cc1 | 9.21% | 14.6% | 24.2% | 4.09% | 4.54% | 3.28% | inactive | inactive | 23.5 µM (active) | 20.9 µM (active) | 20.9 µM (active) | 18.7 µM (active) | 23.5 µM (active) |
| Cn1cc(-c2cnn3c(N)c(Br)c([C@H]4CCCNC4)nc23)cn1 | 7.85% | 10.3% | 8.07% | 3.69% | 8.78% | 14.4% | inactive | inactive | 0.332 µM (active) | 0.118 µM (active) | 0.148 µM (active) | 0.187 µM (active) | inactive |
